In the library only some 22% were active in any assay of this set; here they are far more common.
Cycloheximide cs – affects cycloheximide protein synthesis inhibition readout, counter-screen; cell reporter, cycloheximide protein synthesis inhibition counterscreen; max response, %; 12% of 300,000 active; AID 2314; in the data active = max response mostly above about 13%, no sharp cut-off; inactive = mostly below about 14%; also: read at 38.3 µM for the half of the compounds with a filed dose; 0% is about no effect
LmPK inhibitor – inhibitors of Leishmania mexicana pyruvate kinase; Q27686; purified LmPK, Kinase-Glo ATP luminescence, 1 h; Potency, µM (titrated, usually from 57.5 µM), without a hit: at the top dose activity change, negative = inhibition, actives largely listed as inhibitors; 0.37% of 290,000 active; AID 1721; also: potency is read from the fitted curve at half-maximal effect; % is scaled to controls: 0 for no effect and ±100 for the full control effect
Target sequence (Q27686 whole entry, looked up): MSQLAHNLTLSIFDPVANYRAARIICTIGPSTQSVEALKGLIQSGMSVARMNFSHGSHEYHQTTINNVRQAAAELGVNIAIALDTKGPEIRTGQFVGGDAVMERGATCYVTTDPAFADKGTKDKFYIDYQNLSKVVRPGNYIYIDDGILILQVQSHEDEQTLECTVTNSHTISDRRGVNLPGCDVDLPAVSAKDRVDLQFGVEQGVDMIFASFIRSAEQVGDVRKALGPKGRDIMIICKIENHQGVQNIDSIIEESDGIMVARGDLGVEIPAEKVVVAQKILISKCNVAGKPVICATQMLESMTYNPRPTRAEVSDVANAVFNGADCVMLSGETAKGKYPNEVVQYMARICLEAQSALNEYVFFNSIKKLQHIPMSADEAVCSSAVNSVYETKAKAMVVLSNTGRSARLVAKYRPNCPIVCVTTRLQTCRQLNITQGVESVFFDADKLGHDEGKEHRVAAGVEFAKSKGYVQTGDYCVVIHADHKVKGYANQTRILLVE
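Kinase-Glo luminescence read after 1 h RT reaction of 0.1 nM LmPK with 0.5 mM PEP and 0.1 mM ADP. Activity scaled between uninhibited and enzyme-free controls.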
Pf growth 96h – P. falciparum growth inhibition at 96 hour, primary screen for plastid delayed-death inhibitors | P. falciparum luciferase reporter growth, 96 h | Potency, µM (top dose mostly 28.7 µM), inactives show at the top dose activity change, negative = inhibition, hits mostly inhibitors | 6.9% of 320,000 active; also: potency is read from the fitted curve at half-maximal effect; % is scaled to controls: 0 for no effect and ±100 for the full control effect
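96 h incubation, 37 C, 5% CO2, of luciferase-reporter P. falciparum-infected RBCs (2% hematocrit, 0.05% parasitemia final) with test compounds; endpoint luminescence.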
Pf growth 48h – P. falciparum growth inhibition at 48 hours (one generation); 5.9% of 310,000 active; P. falciparum luciferase growth in erythrocytes, 48 h; Potency, µM (top dose mostly 28.7 µM), for the others: top-dose activity change, negative = inhibition, most hits filed as inhibitors; also: potency is read from the fitted curve at half-maximal effect; % is scaled to controls: 0 for no effect and ±100 for the full control effect
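Luminescence readout; reporter = integrated firefly luciferase in P. falciparum. RBC culture at 2% hematocrit, 0.1% parasitemia final, 37 C/5% CO2; decreased signal taken as growth inhibition.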
Shiga inhibitor – blocks Shiga toxin action in Vero cells. Vero cells, Shiga toxin protein synthesis inhibition reporter. inhibition, % at 38.7 µM. 9.2% of 290,000 active; in the data active = inhibition mostly above about 28%, no sharp cut-off; inactive = mostly below about 43%; also: 0% is about no effect
* = called active by the depositor; ? = inconclusive; . = no result shown; + = active, no number; [ ] = remark or other dose. Unless noted, calls follow the shape of the dose curve; as a rule, active = well fitted inhibition curve with a large enough effect; inconclusive = small, poorly fitted or top-dose-only effect, or another doubt; inactive = no such curve, though single readings can be large or run the other way.

SMILES	Cycloheximide cs	LmPK inhibitor	Pf growth 96h	Pf growth 48h	Shiga inhibitor
CN1CCN(NC(=S)NC2CCCC2)CC1	-5.0	3.8%	?	-18.1%	-5.1
COc1ccccc1C(=O)Nc1nc2ccc(S(C)(=O)=O)cc2s1	17.2*	0.6%	10.2%	79.8%	+
Cc1noc(/C=C/c2cccs2)c1S(=O)(=O)N1CCC(C(=O)NCCCN2CCC(C)CC2)CC1	-5.7	2.8%	64.6%	-65.3%	-18.7
C#CCOCCOCCOCCNc1nc(N2CCN(C(=O)CCCCCCCCCCNC(=O)[C@H](CCCCN)n3cc(CCO)nn3)CC2)nc(N2CCN(C(=O)CCCCCCCCCCNC(=O)[C@@H]([C@H](C)O)n3cc(C)nn3)CC2)n1	.	.	?	0.294µM*	.
O=C(NNc1ccnc2cc(Cl)ccc12)C1CCCCC1	2.1	-9.5%	1.04µM*	1.65µM*	17.7
COc1cccc(NC(=O)Nc2cc(Cl)ccc2C)c1	2.4	-1.9%	12.5%	-11.9%	21.8
O=C(CSC1=NCCS1)Nc1ccc(F)cc1	4.4	1.5%	-1.0%	4.5%	-3.9
Cc1cccc(Oc2ccc3c(c2)cc(C(=O)O)n3C)c1	-3.4	-2.0%	-14.4%	-11.1%	-22.5
COc1cccc(C(=O)Nc2cccc(OC(C)=O)c2)c1	45.3*	25.1µM*	149.4%	149.9%	52.1*
Cc1cc(C)c2[nH]c(C(=O)Nc3ccc(F)cc3Br)cc2c1	33.8*	0.0%	-11.0%	-20.3%	67.4*
CCOC(=O)c1cnc(SC)nc1Nc1cccc(F)c1	-2.5	-0.4%	-4.8%	13.2%	17.7
O=C(NC1CCSc2ccccc21)c1ccccc1Cl (configuration not stated)	39.1*	-2.1%	-22.4%	-4.3%	37.4*
O=C(Nc1ccc(-c2csc(Nc3ccccc3)n2)cc1)c1cc([N+](=O)[O-])cc(C(F)(F)F)c1	0.9	3.2%	0.465µM*	0.586µM*	-4.5
Cc1ccc(OCC(=O)NNC(=S)NC(=O)C2CC2)c(C)c1	6.9	-9.6%	14.7µM*	?	-2.8
Cc1ccc2ncc(S(=O)(=O)c3ccccc3)c(N3CCCCC3C)c2c1 (configuration not stated)	-3.7	-1.4%	2.7%	?	-10.5
CC1CC(C)CN(C(=O)CCC(=O)Nc2nnc(C3CCCCC3)s2)C1 (configuration not stated)	10.2	9.9%	?	?	-2.2
O=C(NNC(=O)c1ccccc1OCc1ccc(F)cc1)c1ccccc1O	14.7*	-7.1%	8.28µM*	?	26.8
CCOc1ccc(C2=CC(=O)C[C@H](c3ccc(OC)cc3)C2)cc1	.	.	24.5%	-1.9%	.
C/C(=N\NC(=O)c1ccc(-n2cnnn2)cc1)c1ccc(C)cc1	.	.	-17.7%	?	.
CC(=O)NC(=S)Nc1ccccc1C(=O)NC1CCCCC1	-4.9	-1.1%	8.28µM*	-30.3%	18.5
Cc1ccc(C)c(N2C(=O)C3C4C=CC(CC4)C3C2=O)c1 (configuration not stated)	-2.3	0.8%	-12.1%	?	.
COc1ccc(OC)c(C2CC(c3c(-c4ccccc4)c4cc(Cl)ccc4[nH]c3=O)=NN2S(C)(=O)=O)c1 (configuration not stated)	4.5	1.5%	2.08µM*	9.28µM*	14.4
Cc1nn(C)cc1S(=O)(=O)N1CCCCC1C (configuration not stated)	-2.5	-1.2%	15.3%	2.4%	9.1
COc1ccc2[nH]c(=O)c(-c3noc(-c4ccccc4)n3)cc2c1	66.4*	2.1%	?	?	105.8*
COC(=O)c1cc(NC(=O)c2cc(C(C)(C)C)nn2Cc2ccc(F)cc2)ccc1N1CCOCC1	8.3	6.0%	-11.0%	6.57µM*	14.4
SMILES	Cycloheximide cs	LmPK inhibitor	Pf growth 96h	Pf growth 48h	Shiga inhibitor
CCCCn1c(N)c(N(CC(C)C)C(=O)CSc2ccc3c(c2)OCCO3)c(=O)[nH]c1=O	.	.	?	-28.7%	.
CC(C)c1ccc(OCc2ccc(C(=O)NN3CCN(C)CC3)o2)cc1	79.2*	-1.6%	?	84.8%	169.6*
CCN(CC)C(=S)S	.	.	?	-18.2%	.
Cc1cccc(N(C(=O)CCC(=O)Nc2cc(C)on2)C(C(=O)NC2CCCC2)c2ccccc2)c1 (configuration not stated)	-6.0	0.8%	?	?	-13.1
COCCn1c(SCC(=O)Nc2cccc(F)c2)nc2c(c1=O)SCC2	-1.5	0.4%	?	?	-2.6
O=C(NCCCN1CCCC1=O)c1cccc(S(=O)(=O)Nc2ccc(F)cc2)c1	.	.	13.1µM*	?	.
CC1(C)CC(=O)C=C(C(=O)N2CCCC(C(=O)c3cccc(C(F)(F)F)c3)C2)O1 (configuration not stated)	11.9	-7.3%	?	-25.6%	9.6
Cc1ccc(OCCOc2ccc(S(=O)(=O)N3CCCC3)cc2C(N)=O)cc1	.	.	7.1%	6.5%	.
COc1ccc(NC(=O)C(c2cc3c(cc2[N+](=O)[O-])OCO3)N(C)Cc2ccccc2)cc1 (configuration not stated)	-3.4	2.1%	?	?	32.0
O=C(N/N=C/c1ccc(F)cc1)c1cc[n+]([O-])cc1	17.6*	-3.8%	-0.3%	14.5%	60.6*
CC(=O)Nc1ccc(S(=O)(=O)N2CCN(c3cc(C)ccc3C)CC2)cc1	-4.7	-5.5%	13.1µM*	-19.7%	-12.6
O=c1c(Cl)c(N2CCN(c3ccc(F)cc3)CC2)cnn1-c1nc2ccccc2s1	38.8*	-7.5%	183.9%	195.6%	74.7*
Cc1ccc(Nc2nc(Cl)nc(N(C)C#N)n2)cc1	-4.2	2.9%	7.38µM*	17.7%	-4.3
CCCCN(CC)CCNC(=O)c1cc2c(=O)[nH]c3ccc(C)cc3c2s1	6.0	6.2%	8.3%	8.28µM*	-4.9
COc1ccc(CCNC(=O)c2nnn(-c3ccccc3OC)c2N)cc1OC	-1.8	0.4%	?	0.4%	-2.1
